ASK1 primary: ASK1 kinase inhibitors, primary screen, biochemical, AlphaScreen; Mitogen-activated protein kinase kinase kinase 5 (Homo sapiens), Q99683; AlphaScreen MKK6 phosphorylation by ASK1, luminescence; inhibition, % at 7.44 µM; 22,000 tested, 0.99% active; AID 1159602, 2016; in the data active = inhibition above about 35%;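 also: 0% = median of compound wells and 100% = no enzyme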
ULK1 primary: ULK1 kinase inhibitors, primary screen, biochemical, AlphaScreen | Serine/threonine-protein kinase ULK1 (Homo sapiens), O75385 | AlphaScreen Atg13 phosphorylation by ULK1, luminescence | inhibition, % at 5.96 µM | 30,000 tested, 1.9% active; in the data active = inhibition above about 43%;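 also: 0% = median of compound wells and 100% = no enzyme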
Target sequence (O75385 whole entry, looked up): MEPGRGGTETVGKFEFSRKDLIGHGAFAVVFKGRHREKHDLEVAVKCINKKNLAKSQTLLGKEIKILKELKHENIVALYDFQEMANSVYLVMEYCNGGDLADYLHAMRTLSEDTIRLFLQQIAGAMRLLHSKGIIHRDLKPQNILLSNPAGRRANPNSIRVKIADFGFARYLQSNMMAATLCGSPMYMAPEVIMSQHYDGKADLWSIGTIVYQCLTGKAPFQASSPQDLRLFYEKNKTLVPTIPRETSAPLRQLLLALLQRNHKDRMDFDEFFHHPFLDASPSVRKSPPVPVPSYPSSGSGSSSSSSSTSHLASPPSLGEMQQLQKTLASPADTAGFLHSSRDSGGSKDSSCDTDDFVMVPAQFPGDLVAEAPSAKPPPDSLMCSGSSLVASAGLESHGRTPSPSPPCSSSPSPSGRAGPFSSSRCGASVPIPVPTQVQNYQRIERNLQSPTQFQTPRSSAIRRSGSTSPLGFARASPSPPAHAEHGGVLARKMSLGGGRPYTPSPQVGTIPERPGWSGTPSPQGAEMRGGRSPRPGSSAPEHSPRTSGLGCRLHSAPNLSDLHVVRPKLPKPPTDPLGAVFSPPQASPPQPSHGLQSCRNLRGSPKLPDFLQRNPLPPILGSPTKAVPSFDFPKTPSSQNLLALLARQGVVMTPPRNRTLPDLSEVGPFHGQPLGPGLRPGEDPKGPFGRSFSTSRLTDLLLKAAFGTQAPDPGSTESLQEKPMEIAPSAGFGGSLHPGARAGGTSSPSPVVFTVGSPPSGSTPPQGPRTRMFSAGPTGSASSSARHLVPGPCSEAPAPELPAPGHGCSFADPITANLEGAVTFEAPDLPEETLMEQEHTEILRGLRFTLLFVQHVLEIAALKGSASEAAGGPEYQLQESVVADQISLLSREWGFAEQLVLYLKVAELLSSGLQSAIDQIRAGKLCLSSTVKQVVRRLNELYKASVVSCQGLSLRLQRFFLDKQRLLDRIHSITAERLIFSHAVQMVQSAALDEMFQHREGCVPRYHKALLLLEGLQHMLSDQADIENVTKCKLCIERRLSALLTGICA
The depositor's hits bear a star; . = no result given; ! = repeats disagree. In the library only some 2.4% were active in any assay of this set; here they are far more common.

SMILES	ASK1 primary	ULK1 primary
COc1ccc(-c2nc3ncnc(NCc4cccc(C(F)(F)F)c4)c3[nH]2)cn1	2.9	-20.2
CNC(=O)c1ccccc1Nc1cc(Nc2ccc3[nH]cc(C(=O)C(=O)N(C)C)c3c2)ncc1C(F)(F)F	-14.2	75.1*
CCN(CC)c1ccc(/C=C2\C(=O)NC(=O)N(c3ccc(C)cc3)C2=O)c(O)c1	.	0.4
Fc1cc(-c2nc(Nc3cccc(CN4CCCC4)c3)ncc2F)cc(N2CCOCC2)c1	11.5	70.0*
COc1ccc(N2CCOCC2)cc1Nc1cc(Nc2ccccn2)c(C(F)(F)F)cn1	19.6	16.6
c1ccc(N2CCN(c3nc(NCCN4CCOCC4)c4[nH]cnc4n3)CC2)nc1	9.8	8.3
CC(C)n1cnc2c(Nc3ccccc3)nc(Nc3ccccc3)nc21	-0.5	38.4
NC(=O)c1ccnc(N2CCCC2CO)c1 (configuration not stated)	-0.5	4.3
Fc1cc(-c2nc(Nc3cccc(CN4CCOCC4)c3)ncc2F)cc(N2CCOCC2)c1	10.4	45.0*
CNC(=O)c1ccccc1Nc1cc(Nc2ccc(C(=O)N(C)C)cc2OC)ncc1C(F)(F)F	1.3	88.3*
N#C/C(=C\c1nn(-c2ccccc2)c(N)c1C#N)c1ccco1	.	44.6*
FC(F)(F)c1cccc(CNc2cc(Nc3ncccn3)ncn2)c1	1.1	-7.8
O=C(Nc1ccc(-c2cn[nH]c2)cc1)NC(CCO)c1cccc(Cl)c1 (configuration not stated)	-3.5	-22.5
CC1(N=C2Nc3cc(Cl)sc3S(=O)(=O)N2)CC1	.	6.8
Cn1cccc(-c2ccc(Nc3nccc(-c4ccc5nc(C6CC6)[nH]c(=O)c5c4)n3)cc2)c1=O	-9.8	36.9
O=C1CCCN1CCCNc1nc(Nc2ccncc2)nc2c1ncn2-c1ccsc1	9.4	25.9
FC(F)(F)c1ccc(Cn2cnc3c(NCCN4CCOCC4)nc(Nc4ccc(C(F)(F)F)cc4)nc32)cc1	4.9	-36.4
CC(=O)Nc1ccc(NC(=O)c2cnc(Nc3ccnn3C)s2)cc1	-1.4	3.0
CNC(=O)c1ccccc1Nc1cc(Nc2ccc(C(=O)N(C)C)cc2C)ncc1C(F)(F)F	-26.9	78.4*
Cn1c(Nc2nc(NCCc3ccc(O)cc3)c3ncn(C4CCCCC4)c3n2)nc2ccccc21	-1.5	44.5*
O=C(CCl)Nc1ccc(CN2CCCC2)cc1	.	66.1*
Nc1nc(Nc2ccc(N3CCOCC3)cc2)nc2c1ncn2CCN1CCCC1=O	-5.7	16.6
N[C@H](Cc1ccc(Br)cc1)C(=O)N1CCC(C(=O)Nc2ccncc2)CC1	-3.4	5.0
C=C(C)C(=O)Oc1ccc(N2C(=O)c3ccccc3C2=O)cc1	.	-9.5
CCCNc1ccnc(Nc2ccccn2)n1	-1.2	-10.0
SMILES	ASK1 primary	ULK1 primary
Cn1ncc(-c2ccnc(Nc3ccc(N4CCOCC4)cc3)c2)c1Nc1ccccc1	19.1	12.2
CS(=O)(=O)c1ccc(NCCc2ccccc2)cc1	.	68.2*
c1cncc(Nc2nc(Nc3ccc(N4CCOCC4)cc3)c3ncn(-c4ccsc4)c3n2)c1	28.6	48.9*
Cn1cc(-c2nc(Nc3ccc(-n4cnc(N5CCOCC5)n4)cc3)ncc2Br)cn1	-56.8	61.3*
CCN(CC)c1nc(NCc2cccc(C(F)(F)F)c2)nc(Nc2ccnn2C)n1	-14.6	-16.0
c1cncc(CNc2nc(Nc3nccc4ccccc34)nc3c2ncn3C2CCCCC2)c1	4.7	3.0
c1cn(-c2ccc(Nc3nccc(-c4cncc(N5CCOCC5)c4)n3)cc2)cn1	-13.5	34.1
CNC(=O)c1ccccc1Nc1cc(Nc2ccc(N3CCOCC3)cc2)ncc1C(F)(F)F	0.7	89.6*
Cc1cncc2cccc(NC3CCCNC3)c12 (configuration not stated)	12.0	71.8*
O=c1c(O)c(-c2ccc(O)c(O)c2)oc2cc(O)cc(O)c12	.	46.1*
Nc1nc(NCc2ccc3c(c2)OCO3)cc(Nc2ccc(N3CCOCC3)cc2)n1	33.0	15.9
Cc1ncn(-c2ccc(Nc3nccc(-c4ccc(N5CCC6(CC5)OCCO6)c(C#N)c4)n3)cc2)n1	1.3	-0.6
O=C(Cc1ccccc1)Nc1cc(-c2ccnc(Nc3ccc(N4CCOCC4)cc3)c2)nn1CCc1ccccc1	17.7	-13.8
CC(C)(C(=O)O)c1ccc(C(=O)CCCN2CCC(OC(c3ccccc3)c3ccccc3)CC2)cc1	.	1.1
Cn1nc(C2CC2)cc1Nc1cc(Nc2ccc(N3CCOCC3)cc2)ncc1C(F)(F)F	10.3	45.7*
O=C(Nc1nc2c(s1)CN(Cc1ccccc1)CC2)C1CCCCC1	.	0.1
O=C(NCc1ccccc1)c1cccc(NCCCN2CCCC2=O)c1	-5.8	53.7*
c1cc(Cn2ccnc2)cc(Nc2nccc(-c3cncc(N4CCOCC4)c3)n2)c1	5.5	79.6*
COc1ccc(CC(=O)Nc2cc(Nc3ccccc3C(=O)NC[C@H](O)C(=O)N(C)C)ccn2)cc1	-35.4	9.8
CNC(=O)c1ccccc1Nc1cc(Nc2ccc(C(=O)NC[C@H](O)C(=O)N(C)C)cc2OC)ncc1C(F)(F)F	6.2	89.1*
Cc1ncn(-c2ccc(Nc3ncc4cccc(-c5cccc(F)c5)c4n3)cc2)n1	-7.1	0.9
CCN(CC)CCNC(=O)c1ccc(Nc2cc(Nc3ccccc3C(=O)NC)c(C(F)(F)F)cn2)c(OC)c1	19.5	89.9*
COc1ccc(-c2nc(C)cc(Nc3cc(OC)c(OC)c(OC)c3)n2)cn1	12.6	-7.6
COc1ccc2c(c1)CC(C(=O)Nc1ccc(-c3ccncc3)cc1OCCN1CCCC1)CO2 (configuration not stated)	8.2	0.0
CC(C)n1cnc2c(Nc3ccccc3)nc(Nc3cnccn3)nc21	3.1	23.4
SMILES	ASK1 primary	ULK1 primary
FC(F)(F)c1cnc(Nc2ccc(N3CCOCC3)cc2)cc1Nc1cc(C2CC2)[nH]n1	24.7	80.4*
O=C(Nc1cccc(Nc2nccc(-c3ccc4nc(C5CC5)[nH]c(=O)c4c3)n2)c1)N1CCCC1	0.8	50.6*
CCCNc1nc(Nc2nc3ccccc3n2C)nc2c1ncn2C1CCCCC1	1.6	41.1
CCNc1cc(C(=O)Nc2ccc(N3CCOCC3)cc2)ccn1	9.8	31.2
OCC1CCCN1c1nc(Nc2ccc(N3CCOCC3)cc2)c2ncn(-c3ccsc3)c2n1 (configuration not stated)	16.2	10.6
O=C1CCCN1CCn1cnc2c(NC3CCN(Cc4ccccc4)CC3)nc(Nc3ccncc3)nc21	-85.1	38.6
CCNc1nc(NCCN(C(C)C)C(C)C)c2ncn(C(C)C)c2n1	-32.2	0.2
Cc1nc(Nc2cc(Nc3ccccc3S(=O)(=O)NC(C)C)c(C(F)(F)F)cn2)cc(-c2cncnc2)n1	-1.4	45.0*
COc1ccc(CCNc2nc(Nc3ccccn3)ncc2C)cc1	14.8	1.4
NS(=O)(=O)c1ccc(Nc2nccc(NC3CCNCC3)n2)cc1	-0.8	10.7
CCN(CC)c1ccc(C=Nc2ccc(C(C)=O)cc2)c(O)c1	.	-13.3
Cc1cnc(-c2ccccc2)nc1Nc1ccc(N2CCOCC2)cc1	12.7	8.7
CC[C@@H](C(=O)[C@@H](C)[C@@H](O)[C@H](C)CCc1ccc(C)c(O)c1C(=O)O)[C@H]1O[C@](CC)([C@H]2CC[C@](O)(CC)[C@H](C)O2)C[C@@H]1C	.	69.8*
Nc1nc(NCCO)cc(-c2ccccc2)n1	7.0	5.7
O=C(C1COc2ccccc2O1)N1CCOc2ccc(-c3ccncc3)cc21 (configuration not stated)	9.9	-3.0
Cc1cc(NCCc2ccc(O)cc2)nc(NCc2ccc3c(c2)OCO3)n1	7.9	-15.7
